Results from the supplement of paper PMC4466140.

Assays:
Test in all cases: SPOT peptide array binding signal intensity (averaged, normalized) (arbitrary units (background-subtracted, floor 0; scale differs between SH3 domains)); higher = stronger binding of the SH3 domain to the peptide
CaNbp2 = target: CaNbp2
In short: (§1)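 Binding signal is given in arbitrary units that differ between domains and is the normalized, background-subtracted spot intensity averaged across replicates. Each GST-SH3 fusion from one of four yeast species was made in E. coli BL21(DE3), purified on glutathione Sepharose and incubated at 10 μg/ml overnight at 4°C on cellulose-bound synthetic 15-mer peptides in which cysteines were replaced by serines. Detection used anti-GST antibody, an HRP anti-mouse secondary and luminol, followed by imaging and Genespotter quantification.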

CaRvs167 = target: CaRvs167
In short: as §1

CaRvs167-3 = target: CaRvs167-3
In short: as §1

CaSho1 = target: CaSho1
In short: as §1

CaSla1-D1-D2 = target: CaSla1-D1-D2
In short: as §1

CaSla1-D3 = target: CaSla1-D3
In short: as §1

ScAbp1 = target: ScAbp1
In short: as §1

ScBbc1 = target: ScBbc1
In short: as §1

ScBem1-D1 = target: ScBem1-D1
In short: as §1

ScBzz1-D1 = target: ScBzz1-D1
In short: as §1

ScBzz1-D2 = target: ScBzz1-D2
In short: as §1

ScCyk3 = target: ScCyk3
In short: as §1

ScFus1 = target: ScFus1
In short: as §1

ScHof1 = target: ScHof1
In short: as §1

ScHse1 = target: ScHse1
In short: as §1

ScLsb1 = target: ScLsb1
In short: as §1

ScLsb2 = target: ScLsb2
In short: as §1

ScLsb3 = target: ScLsb3
In short: as §1

ScLsb4 = target: ScLsb4
In short: as §1

ScMyo3 = target: ScMyo3
In short: as §1

ScMyo5 = target: ScMyo5
In short: as §1

ScNbp2 = target: ScNbp2
In short: as §1

ScPex13 = target: ScPex13
In short: as §1

ScRvs167 = target: ScRvs167
In short: as §1

ScSho1 = target: ScSho1
In short: as §1

ScSla1-D1-D2 = target: ScSla1-D1-D2
In short: as §1

ScSla1-D3 = target: ScSla1-D3
In short: as §1

SpAbp1-D1 = target: SpAbp1-D1
In short: as §1

SpBbc1 = target: SpBbc1
In short: as §1

SpBzz1-D1 = target: SpBzz1-D1
In short: as §1

SpBzz1-D2 = target: SpBzz1-D2
In short: as §1

SpCyk3 = target: SpCyk3
In short: as §1

SpHof1 = target: SpHof1
In short: as §1

SpHof1-2 = target: SpHof1-2
In short: as §1

SpHof1-3 = target: SpHof1-3
In short: as §1

SpHse1 = target: SpHse1
In short: as §1

SpLsb1 = target: SpLsb1
In short: as §1

SpLsb4 = target: SpLsb4
In short: as §1

SpMyo1 = target: SpMyo1
In short: as §1

SpNbp2 = target: SpNbp2
In short: as §1

SpPex13 = target: SpPex13
In short: as §1

SpRvs167 = target: SpRvs167
In short: as §1

SpSla1-D1-D2 = target: SpSla1-D1-D2
In short: as §1

SpSla1-D3 = target: SpSla1-D3
In short: as §1

AgAbp1 = target: AgAbp1
In short: as §1

AgBbc1 = target: AgBbc1
In short: as §1

AgBem1-D1 = target: AgBem1-D1
In short: as §1

AgBzz1-D1 = target: AgBzz1-D1
In short: as §1

AgBzz1-D2 = target: AgBzz1-D2
In short: as §1

AgCyk3 = target: AgCyk3
In short: as §1

AgFus1 = target: AgFus1
In short: as §1

AgHof1 = target: AgHof1
In short: as §1

AgHse1 = target: AgHse1
In short: as §1

AgLsb1 = target: AgLsb1
In short: as §1

AgLsb4 = target: AgLsb4
In short: as §1

AgMyo5 = target: AgMyo5
In short: as §1

AgNbp2 = target: AgNbp2
In short: as §1

AgRvs167 = target: AgRvs167
In short: as §1

AgSho1 = target: AgSho1
In short: as §1

AgSla1-D1-D2 = target: AgSla1-D1-D2
In short: as §1

AgSla1-D3 = target: AgSla1-D3
In short: as §1

CaAbp1-D1 = target: CaAbp1-D1
In short: as §1

CaAbp1-D2 = target: CaAbp1-D2
In short: as §1

CaBbc1 = target: CaBbc1
In short: as §1

CaBem1-D1 = target: CaBem1-D1
In short: as §1

CaBzz1-D1 = target: CaBzz1-D1
In short: as §1

CaBzz1-D2 = target: CaBzz1-D2
In short: as §1

CaCyk3 = target: CaCyk3
In short: as §1

CaFus1 = target: CaFus1
In short: as §1

CaHof1 = target: CaHof1
In short: as §1

CaHse1 = target: CaHse1
In short: as §1

CaLsb1 = target: CaLsb1
In short: as §1

CaLsb4 = target: CaLsb4
In short: as §1

CaMyo5 = target: CaMyo5
In short: as §1

Measured: SPOT peptide array binding signal intensity

B1: unnamed (peptide)
chain: MSPLGAPPPPPHKDH
700: ScMyo3
1060: SpMyo1
1: ScBzz1-D2 | SpHof1
0.833: CaRvs167
0.5: SpHof1-3
751: ScMyo5
2: ScRvs167
12.7: SpRvs167
1.5: ScBzz1-D1
324: SpBzz1-D1
not listed: AgAbp1 | AgBbc1 | AgBem1-D1 | AgBzz1-D1 | AgBzz1-D2 | AgCyk3 | AgFus1 | AgHof1 | AgHse1 | AgLsb1 | AgLsb4 | AgMyo5 | AgNbp2 | AgRvs167 | AgSho1 | AgSla1-D1-D2 | AgSla1-D3 | CaAbp1-D1 | CaAbp1-D2 | CaBbc1 | CaBem1-D1 | CaBzz1-D1 | CaBzz1-D2 | CaCyk3 | CaFus1 | CaHof1 | CaHse1 | CaLsb1 | CaLsb4 | CaMyo5
≤ 0: all other assays above

B2: unnamed (peptide)
chain: SPLGAPPPPPHKDHL
176: SpBzz1-D1
670: ScMyo5
13.5: CaMyo5
8.5: CaBzz1-D1
2: SpPex13
0.167: SpRvs167
11: ScBzz1-D1
1260: SpMyo1
931: ScMyo3
1.5: ScHof1
1: AgCyk3 | CaHse1 | ScRvs167 | SpHof1-2 | SpSla1-D1-D2
546: AgMyo5
6: AgSla1-D1-D2
2.83: AgRvs167
3: AgBzz1-D2 | CaRvs167
≤ 0: all other assays above
